Hits are enriched below; roughly 7.9% of the tested compounds scored in any of these assays.
Lassa entry inh – Lassa virus entry inhibition. Lassa virus pseudotype entry inhibition, cell reporter. hit rate 1.2% among 300,000. AID 540256. Potency, µM (doses to about 37.9 µM), actives largely listed as inhibitors; calls by dose curve; tested in HEK293 cells; also: nearly all actives have a fitted effect of over 50% in size
HCV inhibitor – blocks hepatitis C virus | Huh7.5.1 HCVcc-Cre infection, luciferase reporter, 44 h | Potency, µM (titrated, usually from 41.8 µM), hits mostly inhibitors | hit rate 3.4% among 340,000 | AID 651820; active = well fitted inhibition curve with a large enough effect; inconclusive = small, poorly fitted or top-dose-only effect, or another doubt; inactive = no such curve, though single readings can be large or run the other way
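1,000 cells/well; 4 h culture; + compound; + HCVcc-Cre (~0.5 moi); 44 h; luciferase substrate, RT 15 min; read 15 sec.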
HCMV inh – blocks human cytomegalovirus replication; hit rate 4.5% among 410,000; HFF cells, HCMV-luciferase reporter, 72 h; active compounds read low; AID 1259415; activity change, negative = inhibition, % at 57.5 µM; in the data active = activity change below about -60%; inconclusive = no clear call, values can overlap the other calls; inactive = above about -39%
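Two-dose cell screen: HFF monolayers treated with compounds and infected with luciferase-expressing HCMV at 1 PFU/cell, 72 h at 37C, then lysed for luciferase measurement.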
FMDV inh – antivirals against foot and mouth disease virus | FMDV antiviral cell-based qHTS | Potency, µM (highest dose often 57.9 µM), most hits filed as inhibitors | hit rate 1.2% among 410,000 | AID 1159524; calls by dose curve; tested in HEK293T cells; also: read-out not given here; nearly all actives have a fitted effect of over 45% in size
MARV entry inh – Marburg virus entry inhibition; Marburg virus pseudotyped entry inhibition, cell reporter; Potency, µM (series often up to 37.8 µM), hits mostly inhibitors; hit rate 1.8% among 300,000; AID 540276; calls by dose curve; tested in HEK293 cells
Each line names hits and unclear results; the compound was inactive in the other large screens; ! = not confirmed by another sample.

CCOC(=O)c1sc2ccc(S(=O)(=O)N3CCOCC3)cc2c1N	HCMV inh -61.6, FMDV inh inconclusive
CN1C/C(=C/c2ccccc2[N+](=O)[O-])C(=O)/C(=C\c2ccccc2[N+](=O)[O-])C1	Lassa entry inh 8.91µM, HCV inhibitor inconclusive, FMDV inh 17.8µM, MARV entry inh 3.16µM
COc1ccc(-n2c(C)cc(C3=NNC(=NC4CC4)SC3)c2C)cc1	Lassa entry inh inconclusive, HCV inhibitor inconclusive, HCMV inh -71.3, MARV entry inh inconclusive
COCCCNc1ncnc2c1cnn2-c1ccc(F)cc1	Lassa entry inh inconclusive (no result: HCV inhibitor, MARV entry inh)
COc1ccc(NS(=O)(=O)c2cccc(C(=O)N/N=C(/C)c3ccc(-n4ccnc4)cc3)c2)cc1	none
CCc1nc(SCC(=O)c2ccc(Cl)s2)c2oc3ccccc3c2n1	HCV inhibitor inconclusive, MARV entry inh inconclusive (no result: HCMV inh)
CCc1ccc(CNC(=O)c2ccc(NC(=O)N3CCSc4ncccc43)cc2)cc1	HCMV inh inconclusive (no result: HCV inhibitor, MARV entry inh)
O=C(N/N=C/c1ccc(N2CCOCC2)s1)c1ccc(O)cc1	none (no result: Lassa entry inh, HCV inhibitor, MARV entry inh)
Cc1ccc2c(c1)[C@H]1[C@H](CO2)[C@H](c2ccccc2)[C@]2(C)C(=O)Nc3cc(F)c(F)cc3C(=O)N12	HCV inhibitor inconclusive, HCMV inh -70, FMDV inh inconclusive (no result: Lassa entry inh, MARV entry inh)
C=C1C(=O)CC2=C1[C@](Cc1ccc(F)cc1)(C(=O)OC)N(C(=O)c1ccccc1)C2	FMDV inh inconclusive (no result: Lassa entry inh, HCV inhibitor, MARV entry inh)
CCCCC[C@@H](C)N1C[C@@H](COCc2ccccc2)Oc2cc(N3CC[C@H](N(C)C)C3)ccc2S1(=O)=O	HCMV inh -63 (no result: Lassa entry inh, HCV inhibitor, MARV entry inh)
COc1ccc(-c2nc3ccccc3s2)cc1NC(=O)COc1cccc(C)c1	none (no result: HCV inhibitor)
COc1ccc(S(=O)(=O)N(CC(=O)NCCC(C)C)c2ccccc2)cc1OC	Lassa entry inh inconclusive, HCMV inh inconclusive, MARV entry inh inconclusive
CCOc1cc(/C=N/NC(=O)c2cc(-c3cccc(OC)c3)nc3ccccc23)ccc1O	Lassa entry inh inconclusive, FMDV inh inconclusive, MARV entry inh inconclusive
O=C(Nc1cccc(F)c1)NC1(C(=O)N2CCC(O)CC2)CCCCC1	Lassa entry inh inconclusive, HCMV inh -99, MARV entry inh inconclusive
CCC1=NN(C(=O)c2cccc(Br)c2)C(O)(c2ccc(Br)cc2)C1 (centres undefined)	HCV inhibitor 15.8µM, HCMV inh -71.4, MARV entry inh inconclusive
CCOc1ccc(OCC)c(NC(=O)c2cc(-c3cccs3)nc3ccccc23)c1	none (no result: HCV inhibitor)
Cc1ccc(NC(=O)C(=O)NCC(c2cccnc2)N2CCN(c3ccccc3F)CC2)cc1Cl (centres undefined)	FMDV inh inconclusive (no result: HCV inhibitor, MARV entry inh)
CC1CCN(c2ccc3c(c2)S(=O)(=O)c2cccc(C(=O)NC[C@@H]4CCCO4)c2C3=O)CC1	HCV inhibitor inconclusive, HCMV inh -94.1 (no result: Lassa entry inh, MARV entry inh)
CNC(=S)N/N=C/c1cn(Cc2ccc(F)cc2)c2ccccc12	Lassa entry inh inconclusive, HCV inhibitor 31.6µM, FMDV inh inconclusive, MARV entry inh inconclusive
Fc1ccc(NC(=S)Nc2cccc3ccccc23)cc1	none (no result: Lassa entry inh, MARV entry inh)
C/C(=N\NC(=O)c1nnn(-c2nonc2N)c1CN(C)c1ccccc1)c1ccc(O)cc1	HCMV inh -60.5 (no result: Lassa entry inh, MARV entry inh)
Cc1ccc2nc(SCC(=O)O)nc(C)c2c1	none (no result: FMDV inh)
Cc1cc(N2CCC(C(=O)Nc3ccc(F)cc3C)CC2)n2nc(C)c(-c3ccc(Cl)cc3)c2n1	none (no result: HCV inhibitor)
CN1CC2=Cc3ccccc3OC23Oc2ccccc2C=C3C1	Lassa entry inh inconclusive, HCMV inh -80.1, FMDV inh inconclusive, MARV entry inh inconclusive
O=C(NN=Cc1ccc(N2CCOCC2)s1)c1ccc([N+](=O)[O-])cc1	HCV inhibitor 22.4µM, FMDV inh inconclusive (no result: Lassa entry inh, MARV entry inh)
CCOC(=O)C1=C(c2ccccc2)N=c2s/c(=C\c3cccc(O)c3)c(=O)n2C1c1cccs1 (centres undefined)	Lassa entry inh 16µM, HCV inhibitor 32µM, MARV entry inh inconclusive (no result: FMDV inh)
COc1cc(CCC(=O)NCc2ccc3c(c2)CCN3C(=O)c2cccc(C)c2)cc(OC)c1OC	none (no result: HCV inhibitor, MARV entry inh)
OCC1OC(n2ccc3c2ncn2ncnc32)C(O)C1O (centres undefined)	HCMV inh -95, FMDV inh inconclusive (no result: Lassa entry inh, HCV inhibitor, MARV entry inh)
COc1ccc2c3c(n(C)c2c1)[C@@H](CO)N(C(=O)c1ccncc1)CC31CCN(C(C)=O)CC1	none (no result: Lassa entry inh, HCV inhibitor, FMDV inh, MARV entry inh)
Cc1ccc(NC(=O)N2CC3CCCN3c3ccccc32)cc1Cl (centres undefined)	none (no result: HCV inhibitor, MARV entry inh)
CNc1nc(NCc2ccccc2)c2ccccc2n1	Lassa entry inh inconclusive, HCV inhibitor 11.2µM, MARV entry inh 3.98µM
O=C1CCC[C@H]2[C@@H](Cc3ccccc3)[C@@H](NS(=O)(=O)c3ccc4ccccc4c3)CC[C@]23CCCN13	none (no result: Lassa entry inh, HCV inhibitor, FMDV inh, MARV entry inh)
COc1cc(C=C(C(C)=O)C(C)=O)ccc1O	FMDV inh inconclusive
CCN(CC)c1ccc(CNc2ccc3c(c2)ncn3C(C)(C)C)cc1	HCMV inh -67.7, MARV entry inh inconclusive
O=C(N/N=C/c1ccc[nH]1)c1ccccc1O	HCMV inh -92
CCSc1nc(O)c([C@H]2OC(=O)c3c2ccc(OC)c3OC)c(=O)n1-c1ccccc1	none (no result: Lassa entry inh, HCV inhibitor, HCMV inh, FMDV inh)
CCC(C(=O)Nc1cc(Cl)ccc1OC)n1nc(-c2ccccc2)ccc1=O (centres undefined)	none (no result: HCV inhibitor)
O=C(NC1CCCC1)C(c1cccs1)N(C(=O)c1ccco1)c1ccc2c(c1)OCCO2 (centres undefined)	Lassa entry inh inconclusive, HCV inhibitor inconclusive, HCMV inh -62
Cc1ccc(C(=O)Nc2ccc3c(c2)N(C)C(=O)c2ccccc2S3)cc1F	Lassa entry inh inconclusive, HCMV inh -91, FMDV inh inconclusive (no result: HCV inhibitor, MARV entry inh)
O=C(NC(=S)NC1CCCCC1)c1ccccc1	Lassa entry inh inconclusive, HCMV inh -98
CCOC(=O)C(Nc1ccccc1NC(=O)OC(C)(C)C)C(=O)Nc1c(C)cccc1C (centres undefined)	none (no result: Lassa entry inh, HCV inhibitor, FMDV inh, MARV entry inh)
O=c1c(-c2cccs2)cc(-n2c(=O)[nH]c3ccccc32)cn1-c1ccccc1	none (no result: Lassa entry inh, HCV inhibitor, FMDV inh, MARV entry inh)
Cc1sc2ncnc(Sc3ccccc3C(=O)Nc3ccccc3Cl)c2c1C	none (no result: Lassa entry inh)
Cc1ccc(N2C(=O)c3ccccc3C2Nc2ccc(S(=O)(=O)N3CCCCC3)cc2)nc1 (centres undefined)	HCV inhibitor inconclusive (no result: Lassa entry inh)
Cc1cc(C)c[n+](CC(=O)c2ccc(-c3ccccc3)cc2)c1	Lassa entry inh inconclusive, HCV inhibitor inconclusive, HCMV inh -77, FMDV inh inconclusive, MARV entry inh inconclusive
COC(c1ccc2c(c1)CN(C(=O)Cn1nc(C)c3ccccc3c1=O)CCO2)C1CCCCC1 (centres undefined)	none (no result: Lassa entry inh, HCV inhibitor, HCMV inh, MARV entry inh)
C=C(C(=O)c1ccccc1)C(C)CC(=O)c1ccccc1 (centres undefined)	Lassa entry inh inconclusive, HCV inhibitor inconclusive, HCMV inh -82.3, FMDV inh 28.2µM, MARV entry inh inconclusive
COc1ccccc1-c1oc2ccccc2c1C#CCO	none (no result: Lassa entry inh, MARV entry inh)

Bioassay records deposited in PubChem by National Center for Advancing Translational Sciences (NCATS).
